Abeta yeast res = restores growth of yeast expressing A-beta42 peptide; yeast expressing A-beta42, growth rescue, OD600, 48 h; response scale: 0% DMSO, 100% iron-clioquinol control; Potency, µM (highest dose often 46.1 µM), hits mostly activators; hit rate 0.063% among 410,000; AID 1347071; further: nearly all actives have a fitted effect of over 55% in size
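Yeast A-beta toxicity model in growth medium with pinned compounds, 48 h at 30 C; growth read as absorbance at 600 nm. Normalized to FeCl3/clioquinol equimolar mix (positive) and DMSO (negative).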
TDP-43 yeast inh = rescues yeast growth from TDP-43 toxicity; TDP-43 expressing yeast growth rescue, BacTiter-Glo, 24 h; Potency, µM (series often up to 46.1 µM), for inactives: at the top dose growth rescue (activation), usual class: activators; hit rate 1.8% among 410,000; AID 652104; further: % of control where 0% means no effect; nearly all actives have a fitted effect of over 50% in size
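Yeast expressing TDP-43 (pregrown in raffinose, seeded at OD600=0.02 in galactose medium) exposed to compounds 24 hr at 30 deg C. Growth read by BacTiter-Glo luminescence; rescue of toxicity appears as increased signal.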
FUS suppressor = FUS proteinopathy suppression in yeast | S. cerevisiae FUS-expressing, growth rescue, OD600, 24 h | Potency, µM (highest dose often 76.6 µM), hits mostly activators | hit rate 0.24% among 390,000;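 further: plate controls were DMSO vehicle for no effect and reference control for full effect; nearly all actives have a fitted effect of over 55% in size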
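Toxicity suppression screen in FUS-yeast. Cells induced with 2% galactose, starting OD 0.005, treated 24hr at 30C with compounds at multiple final concentrations; growth by OD600.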
aSyn yeast inh = inhibitors of alpha-synuclein toxicity in yeast; Yeast expressing alpha-synuclein, growth rescue, BacTiter-Glo, 24 h; Potency, µM (doses to about 46.1 µM), for inactives: top-dose growth rescue (activation), usual class: activators; hit rate 0.14% among 370,000; AID 652106; further: % of control where 0% means no effect; nearly all actives have a fitted effect of over 65% in size
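Screening used galactose-induced yeast with toxic alpha-synuclein levels, exposed to compound for 24 hr at 30 deg C. Cell growth, read with BacTiter-Glo luminescence, gave the measured signal.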
* hit, by the source's call; i = inactive; u = inconclusive; x = no result given; [ ] = another dose, or the depositor's remark. An excerpt weighted towards active compounds, which were near 2.1% of everything screened. The call rests on the fitted dose curve; in most records, active means well fitted curve in the direction sought with a large enough effect; inconclusive means small, poorly fitted or top-dose-only effect, or another doubt; inactive means no such curve, though single readings can be large; an effect the other way counts as inactive or inconclusive. Potency means the concentration at half of the fitted maximal effect.

SMILES | Abeta yeast res | TDP-43 yeast inh | FUS suppressor | aSyn yeast inh
COc1ccc(-c2nc(CCNC(=O)c3cccs3)cs2)cc1 | i | u | i | -31%
Nc1nc(C2CC2)c(Sc2sc(N)nc2C2CC2)s1 | i | 20% | i | 13%
CC1(C(=O)O)CCCN(C(=O)C2(c3ccc(Cl)cc3)CCCC2)C1 (stereo unspecified) | i | 18µM* | i | -8%
COC(=O)[C@]12C[C@H](CC(=O)N3CCC(c4ccccc4)CC3)C(=O)N(Cc3ccc4c(c3)OCO4)C1=C[C@H](C(C)C)O[C@@H]2C1CC1 | x | x | i | x
c1ccc(C(Cc2nc(-c3ccncc3)no2)c2ccccc2)cc1 | i | 35µM* | i | 1%
Cc1cc(Nc2nnnn2-c2ccccc2)n(-c2ccccc2)n1 | i | -6% | i | -1%
COc1cc(C)ccc1OCCSc1nc2ccc(NC(=O)c3ccc4c(c3)OCO4)cc2s1 | i | -1% | i | x
CCCn1c2ccccc2c2cnn(CC(=O)NCC3CCN(Cc4ccccc4C)CC3)c(=O)c21 | i | 4% | i | x
ClCc1nc2ccccc2c2ccccc12 | i | 14µM* | i | -1%
Cc1cccc(N2CCN(C(=O)c3ccncc3)CC2)c1C | i | 26% | i | 3%
O=C(N/N=C/c1cc([N+](=O)[O-])cc(Br)c1O)C12CC3CCC(CC(C3)C1)C2 | i | 4.5µM* | i | 0%
CCc1nc2ccc(C(=O)NCc3ccccc3OC)cn2c1N(CC)CCN(C)C | i | 21% | i | 1%
CCOC(=O)COc1ccc2c(=O)c(-c3ccccc3OC)coc2c1 | i | 12% | i | 9%
O=C1NC[C@@H](c2ccccc2)OC(=O)[C@@H](Cc2ccc(F)cc2)CC/C=C/C[C@H]1CC(=O)N(CCO)Cc1ccccc1 | i | -6% | 25µM* | 13%
CCOc1ccc(S(=O)(=O)Nc2cccc(-c3ccc(OCC)nn3)c2)cc1 | i | 35µM* | i | x
Clc1ccc(CSc2nnc(-c3cccnc3)o2)cc1 | i | 11µM* | i | 8%
COc1ccc(CNc2cccc(F)c2)cc1Br | i | 13µM* | x | -9%
CCOC(=O)c1sc(N)c(C(=O)Nc2ccccc2)c1C | i | 13µM* | i | -7%
O=C(Nc1ccc(N2C(=O)C3C4C=CC(C4)C3C2=O)cc1)Nc1nnc(C(F)(F)F)s1 (stereo unspecified) | i | 17% | i | 1%
Cc1cc(N/N=C/c2ccc([N+](=O)[O-])o2)nc2ccccc12 | i | 13µM* | i | 0%
CCOC(=O)c1sc(N2C(=O)C(O)=C(C(=O)c3ccc(C)o3)C2c2ccc(OC)c(OC)c2)nc1C (stereo unspecified) | i | -12% | u | -2%
COc1c(F)cccc1C1=CC(=O)C[C@H](c2ccc3c(c2)OCO3)C1 | i | 22µM* | i | 10%
COc1cc(NS(=O)(=O)c2cc3c(cc2C)NC(=O)CO3)cc(OC)c1 | i | 20% | i | 0%
CCCn1c(NC(=O)C2CCN(C(=O)c3ccccc3C)CC2)nc2ccccc21 | i | u | i | 1%
Cc1nc2ccc(Br)cn2c1C(=O)N/N=C\c1ccc(C(C)C)cc1 | i | 0% | i | -3%
SMILES | Abeta yeast res | TDP-43 yeast inh | FUS suppressor | aSyn yeast inh
O=[N+]([O-])c1cccnc1N1CCC(c2cc(-c3ccc(Cl)cc3Cl)n[nH]2)CC1 | u | u | 25µM* | u
COCCCNc1ncnc2c1cnn2-c1ccc(C)cc1C | i | u | i | -7%
COc1ccc(-n2ncc3c(N4CCC(C)CC4)ncnc32)cc1 | i | 14µM* | i | -8%
Cc1sc2nc(SCC(=O)NCc3cccs3)[nH]c(=O)c2c1C | i | 18% | i | -2%
Clc1cccc(CNc2ccn3nc(-c4cccc(Cl)c4)cc3n2)c1 | u | 11µM* | i | 25%
CC(C)(C)NC(=O)C(c1ccncc1)n1c(=O)c(-c2cc3ccccc3[nH]2)nc2ccccc21 (stereo unspecified) | i | 23% | u | u
CN1C(=O)C2C3c4ccccc4C(c4ccccc43)[C@@H]2C1=O (stereo partly specified) | i | 2% | i | -2%
Cc1cccc(-n2cnc3cc(C(=O)N4CCc5ccccc54)ccc32)c1 | i | 13µM* | x | 24%
CCN(CC)C(=O)CCCOc1ccc(Cl)cc1Cl | i | 13µM* | i | 16%
Cc1ccc(-c2nc3ccc(Cl)cn3c2Cc2cccc(Cl)c2)cc1 | i | 20µM* | u | 29%
COc1ccccc1C(=O)O/N=C(\N)c1ccc(Cl)cc1 | i | 14µM* | i | -42%
COc1cccc(-n2c(CCn3nc(C)c([N+](=O)[O-])c3C)n[nH]c2=S)c1 | i | 0% | x | -9%
NC(=O)COC(=O)c1c2c(nc3ccccc13)CCC2 | u | 15% | i | 0%
COc1ccc(/C=N/NC(=O)c2ccc(NC(C)=O)cc2)cc1COc1ccc(F)cc1F | i | 9% | 25µM* | -4%
CCOC(=O)c1nnc(-c2ccccc2)nc1NCc1ccc(Cl)cc1 | i | 13µM* | i | 2%
O=C(CCn1cnc2onc(-c3ccc(F)cc3)c2c1=O)N1CCN(c2ccc(F)cc2)CC1 | i | u | i | x
O=c1cc(COn2nnc3ccc(C(F)(F)F)cc32)nc2sccn12 | i | 10µM* | i | 12%
O=C(COc1cccnc1[N+](=O)[O-])N1CCc2ccccc21 | i | -14%[0.397 µM] | i | -3%
Cc1cccc(CS(=O)(=O)c2nnc([C@H](Cc3ccccc3)NC(=O)OC(C)(C)C)o2)c1 | i | -57% | u | -29%
CC(=O)NCCCc1nc2ccccc2n1Cc1ccccc1F | i | -16% | i | -6%
O=C(O)CCSc1ccccn1 | i | 4% | i | 0%
O=C(OC1CCOC1=O)c1cc(-c2ccc(Br)cc2)nc2ccccc12 (stereo unspecified) | i | 21% | i | -2%
O=C1CC(c2ccccc2)Oc2cc(O)ccc21 (stereo unspecified) | i | 21% | i | -11%
Cc1c(C(=O)NCc2ccc3c(c2)OCO3)oc2ccccc12 | i | 16µM* | i | 4%
Cc1sc2ncn(CC(=O)N3CCN(c4ccccc4)CC3)c(=O)c2c1S(=O)(=O)N1CCC(C)CC1 | i | -1% | 25µM* | x
Cc1ccc(Sc2ccc(CO)cc2[N+](=O)[O-])cc1 | i | 14µM* | i | 24%
c1cnc(SCCOc2cccc3ccccc23)nc1 | i | 11µM* | i | -5%
COc1ccc(C2=CC(=O)C[C@H](c3ccc(F)cc3)C2)c(F)c1F | i | 16µM* | u | 21%
COc1ccc(S(=O)(=O)NC(C)C(=O)Nc2cccc(C(C)=O)c2)cc1 (stereo unspecified) | i[9.22 µM] | 11% | i | 3%

Screening data as filed in PubChem.
